Percent growth data for 22 compounds are collected here from the supplement of paper PMC7866885, “A novel bicyclic 2,4-diaminopyrimidine inhibitor of Streptococcus suis dihydrofolate reductase” (PeerJ, 2021).

SMILES strings stand for the structures. ± gives the standard deviation.

The test deals with Streptococcus suis HE06. Description: percent growth relative to DMSO control; higher = less growth inhibition. The conditions noted are these: 10 µM; incubation time 18 h. How it is done: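 CLSI broth microdilution: 5x10^4 CFU of Streptococcus suis (strain P1/7 or HE06) incubated with 10 µM Pathogen Box compound in cation-adjusted Mueller Hinton broth, 37 °C, 5% CO2, 18 h. Growth read as OD600 and expressed as percent of the DMSO-treated control (100%); mean ± SD of three independent experiments.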
The compound `Clc1cccc(CO[C@H]2CCc3ccccc3[C@@H]2n2ccnn2)c1` gave a percent growth of 97.4 ± 3.9%. The compound `COc1ccccc1CNC(=O)c1cc(C2CC2)nc2c1cnn2C(C)C` gave a percent growth of 81.6 ± 10%.

As for `N#CCN(CCCCN1CCN(c2ccc(F)cc2)CC1)C(=O)OCc1ccccc1`, the percent growth was 93.7 ± 14%.

Compound `Cc1ccc2nc(C)c(-c3ccn(Cc4ccccc4)n3)n2c1` displayed a percent growth of 90 ± 35%. Next, `C[C@@H]1[C@H](O)[C@@H](C)/C=C/C=C/C=C/C=C/C=C/C=C/C=C/[C@H](O[C@@H]2O[C@H](C)[C@@H](O)[C@H](N)[C@@H]2O)C[C@@H]2O[C@](O)(C[C@@H](O)C[C@@H](O)[C@H](O)CC[C@@H](O)C[C@@H](O)CC(=O)O[C@H]1C)C[C@H](O)[C@H]2C(=O)O`: 97.2 ± 8.6%; `Cc1nc(-c2ccccn2)nc(N2CCC(Cc3ccccc3)C2)c1Cl` (configuration not stated): 0.933 ± 1.6%; `C[C@H](C(N)=O)N1CCCC[C@H]1c1ccc(OCc2cccc(F)c2)cc1`: 85.5 ± 23%. For the compound `O=C(c1cc2ccccc2o1)N1CCN(Cc2ccc3c(c2)OCO3)CC1`, the percent growth came out at 84.6 ± 20%. Take `CCC(C)NC(=O)c1ccc(NC(=O)C2(c3ccccc3)CCCC2)cc1` (configuration not stated): the percent growth stood at 105 ± 27%. Next, `CCCn1c(NC(=O)c2ccc3ccccc3n2)nc2ccccc21`: 0%; `O=C(Nc1ccccc1-c1nc2c(C(=O)O)cccc2o1)c1ccccc1`: 68.4 ± 14%; `CC(C)(C)n1nc(Cc2cccc3ccccc23)c2c(N)ncnc21`: 90.1 ± 3.1%. Next, `CC(C)(C(=O)Nc1ccc(F)cc1)n1cc(-c2ccccc2F)cn1`: 106 ± 22%. Next, `Cc1nc(-c2ccccn2)nc(NCCc2ccc(S(C)(=O)=O)cc2)c1Cl`: 131 ± 60%; `CCCn1nnc(NC(=O)COc2ccc(C3CCCCC3)cc2)n1`: 115.2 ± 1%; `COc1ccccc1OCCCCn1c(C2CC2)nc2ccccc21`: 102.6 ± 0.9%. `COc1cccc2c(C)nc(N=C(N)N)nc12` had a percent growth of 57.7 ± 22%.

In turn, `CCC(=O)Nc1ccccc1C(=O)Nc1ccccn1` displayed a percent growth of 93.7 ± 5.2%. In the case of `Nc1ccc2ncnc(Nc3ccc(OCc4cccc(F)c4)c(Cl)c3)c2c1` it was 111 ± 9.4%; in that of `COc1cccc(-n2nnnc2S(C)(=O)=O)c1`, 88.1 ± 9.8%; in that of `O=C1N(Cc2cc3ccccc3s2)CC2CN(Cc3ccccc3)CCN12` (configuration not stated), 82.2 ± 8%. `Nc1nc(N)c2c3c(sc2n1)CN(Cc1ccccc1)CC3` came in with a percent growth of 94.5 ± 3.1%.
